molecular target: P2RY8; test: pooled miR-30 sensor sort-seq; sequence = guide strand; details: shRNA
Further: reference of the scale not given here.

Row | Sequence | sensor-assay potency score (higher = more potent)
1 | TTGCTTTCTAGGGTTCAGCTTT | -0.874
2 | TTGATCATGAAGATGACCGACG | -0.289
3 | TTCATTACTAAACCATCTCTGT | -0.448
4 | TACTGTGAAGATGCTACTCTGA | -0.29
5 | TTCAGCTTTGGAACAGTCTAGA | -0.295
6 | TTTTCCATCTTAAAACATGTGT | -0.223
7 | TTTCACTCAAAGCTCAACCAGT | 0.0389
8 | TTGAGGACGTCGAAGCAGGTGA | -0.556
9 | TCAACCAGTGAACAGACTGAGT | -1.22
10 | TACACGTGGTAGTAGCTCTTGC | -0.559
11 | TGGAACAGTCTAGAGAAGCAGG | -1.38

molecular target: P4HA2; test: as above; details: shRNA

Row | Sequence | sensor-assay potency score (higher = more potent)
12 | TTGCCTGGTACTTGGTTCCTGG | -0.843
13 | TTAGGTTTTGCGATCTCCTTGA | 0.73
14 | TTGTACCAGAACACAGCTGTAC | -0.305
15 | TAGACAGCTAACTCTGCTGCAG | -0.415
16 | TAATCTTGGAAAGCTTGGCTTC | -0.909
17 | TTGCAACCTGTAACAATTCTGC | -0.407
18 | TTTAGGTTTTGCGATCTCCTTG | -0.309
19 | TTAACGTTTTTTCTCTCTCTTC | -0.749
20 | TTATTGGAGACCCACTTGCAGC | -1.45
21 | TTCTACATCACTCATGTAGTTA | -0.685
22 | TATCTCGTCCTCATCAGTGGGG | 0.413
23 | TTAAGAAACGTCGCTAACCTAT | -0.763

Source: the OligoGym collection
